Screen size: about 320,000 compounds; about 2,100 (0.66%) were called active. Inconclusive results (about 53%) are left out. The call rests on the fitted dose curve; in most records, active means well fitted inhibition curve with a large enough effect in the signal ratio, with a control signal flat (not every such curve was filed as active); inconclusive means small, poorly fitted or top-dose-only effect, or effect the other way, or a change in a side signal; inactive means flat fitted curve, though single readings scatter; the % refers to the signal ratio. The sample as a whole holds a higher share of actives than the screen did.
Assay: qHTS Assay for Lipid Storage Modulators in Drosophila S3 Cells;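 on cell number change: cells counted by Cell Tracker Red CMTPX staining in the red channel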; on lipid storage change, negative = inhibition: on the % scale 0 is the no-effect control and ±100 the full control effect
Conditions: BODIPY lipid droplet fluorescence, 18-24 h, cells fed with added oleic acid; cell number change: measured here: cell count max response; series mostly up to 46.1 µM; lipid storage change, negative = inhibition: at the top concentration
Outline: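 Laser-scanning cytometry quantifies lipid droplet accumulation (500–530 nm total intensity; droplet/cell object ratio) in oleic acid-fed (400 uM added) Drosophila S3 cells treated with a concentration series. 20 uM Triacsin C defined 100% inhibition.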
Potency means the concentration at half of the fitted maximal effect.

Row | Structure (SMILES) | lipid storage change, negative = inhibition | cell number change | Potency | outcome
1 | COc1c(Br)cc(Br)cc1C(=O)O | – | -14.5% | 20.6 µM (active) | –
2 | CC1CN(S(=O)(=O)c2ccc(C(=O)Nc3nnc(-c4ccccn4)o3)cc2)CC(C)O1 (centres undefined) | -3.48% (inactive) | 10.4% | – | –
3 | CCC(=O)Nc1nc(C)c(-c2csc(Nc3cccc(C(=O)O)c3)n2)s1 | -13.5% (inactive) | 10.2% | – | –
4 | Cc1cc(OCCCn2cnc3ccccc3c2=O)ccc1[N+](=O)[O-] | 20.5% (inactive) | 0.141% | – | –
5 | Cc1nn(Cc2ccc(C(=O)n3cccn3)o2)c(C)c1Br | 0.611% (inactive) | -2.33% | – | –
6 | CCCS(=O)(=O)c1nc(S(=O)(=O)c2ccc(C)cc2)c(N2CCC(C)CC2)s1 | -12.9% (inactive) | – | – | –
7 | O=C(Cc1c(F)cccc1Cl)NCCCn1ccnc1 | -0.0337% (inactive) | -2.56% | – | –
8 | Cc1nc2sc3c(c2c(=O)o1)CCCC3 | – | 5.3% | 29.1 µM (active) | –
9 | Cc1cc(C)nc(OC(C(=O)O)C(OCc2ccccc2)(c2ccccc2)c2ccccc2)n1 (centres undefined) | 14.5% (inactive) | -6.47% | – | –
10 | Cc1cc(C(=O)OCC(=O)NC2CCC(C)CC2)c(C)o1 (centres undefined) | 8.06% (inactive) | 1.2% | – | –
11 | COc1ccc(NS(=O)(=O)CC23CCC(CC2=O)C3(C)C)cc1 (centres undefined) | -15.4% (inactive) | 6.22% | – | –
12 | CCC(C(=O)N(C(C)C)C(C)C)c1ccccc1 (centres undefined) | 16.1% (inactive) | 4.75% | – | –
13 | CCOC(=O)Cc1csc(NC(=O)/C=C/c2ccccc2Cl)n1 | 12.2% (inactive) | -1.33% | – | –
14 | CC12CN(S(=O)(=O)c3ccccc3)CC(C)(CN(S(=O)(=O)c3ccccc3)C1)C2 | 1.31% (inactive) | 1.2% | – | –
15 | CC(=O)c1ccc(NC(=O)/C(=C\c2cccs2)NC(=O)c2ccco2)cc1 | – | 17% | – | inactive
16 | CCCC(C(=O)NCCC(C)C)N(Cc1ccc(F)cc1)C(=O)c1snc(C(N)=O)c1N (centres undefined) | 3.86% (inactive) | -7.77% | – | –
17 | CCN1C(=O)[C@H]2[C@@H](c3ccc(C)cc3)N3C(=O)N(c4ccc(C(F)(F)F)cc4)C(=O)[C@@]3(CC(C)C)[C@H]2C1=O | – | 11.1% | 18.4 µM (active) | –
18 | c1ccc(-n2cc(CN3CCC(N4CCOCC4)CC3)c(-c3ccc4c(c3)OCO4)n2)cc1 | – | 13.9% | – | inactive
19 | CCOC(=O)/C(=N\NC(=O)c1ccccc1)c1ccccc1 | -1.81% (inactive) | 17.6% | – | –
20 | Cc1ccc(C)c(N2CCN(C(=O)Nc3ccc4c(c3)N(C)C(=O)CS4)CC2)c1 | – | -6.47% | – | inactive
21 | COc1ccc(OC)c(CN2CCN(C(=O)c3ccc(S(=O)(=O)Nc4ccccc4F)cc3)CC2)c1 | – | -20.6% | 13 µM (active) | –
22 | CCC/C(C)=N/NC(=O)c1ccccc1O | -0.436% (inactive) | 9.25% | – | –
23 | O=C(COC(=O)c1cc(Cl)ccc1Cl)NCCN1C(=O)CSC1=O | 9.78% (inactive) | -6.51% | – | –
24 | COc1cccc(CN2C(=O)C(C)N(C(=O)c3ccccc3)c3ccccc32)c1 (centres undefined) | -3.54% (inactive) | -9.22% | – | –
25 | CCNC(=S)NS(=O)(=O)c1ccc(CC)cc1 | 6.51% (inactive) | -7.16% | – | –

Reference: PubChem BioAssay AID2685 (National Center for Advancing Translational Sciences (NCATS), 2010)
